Where a name gives a salt, the structure may show the parent alone.
Columns and labels:
HCC1937 = assay: relative cell viability, compound + RSL3, vs DMSO (fraction of DMSO control); higher = less growth inhibition; details: 72 h
MDA-MB-231 = assay: as above; details: 72 h
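Further: breast cancer cell viability read out with the CCK-8 kit after co-treatment of each compound with the ferroptosis inducer RSL3.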

| SMILES | relative cell viability (HCC1937) | relative cell viability (MDA-MB-231) |
| --- | --- | --- |
| CC(C)n1c(/C=C/C(O)CC(O)CC(=O)O)c(-c2ccc(F)cc2)c2ccccc21 (configuration not stated) [Fluvastatin sodium salt] + COC(=O)c1ccc([C@H]2c3[nH]c4ccccc4c3C[C@H](C(=O)OC)N2C(=O)CCl)cc1 [RSL3] | 0.504 | 0.547 |
| O=C(O)Cn1nnc(-c2cc(N3CCC(Oc4cc(F)ccc4Br)CC3)no2)n1 + COC(=O)c1ccc([C@H]2c3[nH]c4ccccc4c3C[C@H](C(=O)OC)N2C(=O)CCl)cc1 [RSL3] | 0.428 | 0.632 |
| O=C(Nc1cccnc1)N1CCC(Cc2cccc(Oc3ccc(C(F)(F)F)cn3)c2)CC1 + COC(=O)c1ccc([C@H]2c3[nH]c4ccccc4c3C[C@H](C(=O)OC)N2C(=O)CCl)cc1 [RSL3] | 0.727 | 0.644 |
| COc1ccc(-c2c[nH]c3nccc(-c4ccsc4)c23)c(OC)c1 + COC(=O)c1ccc([C@H]2c3[nH]c4ccccc4c3C[C@H](C(=O)OC)N2C(=O)CCl)cc1 [RSL3] | 0.403 | 0.665 |
| CN(C(=O)n1cnc(-c2ccc[n+]([O-])c2)c1)C1CCCCC1 + COC(=O)c1ccc([C@H]2c3[nH]c4ccccc4c3C[C@H](C(=O)OC)N2C(=O)CCl)cc1 [RSL3] | 0.292 | 0.526 |
| CC(C)CCC[C@@H](C)[C@H]1CC[C@H]2[C@@H]3CCC4=CC(=NO)CC[C@]4(C)[C@H]3CC[C@]12C [Olesoxime] + COC(=O)c1ccc([C@H]2c3[nH]c4ccccc4c3C[C@H](C(=O)OC)N2C(=O)CCl)cc1 [RSL3] | 0.454 | 0.689 |
| CC1(C)C[C@H]2C3=CC[C@@H]4[C@@]5(C)CC[C@H](O)[C@@](C)(CO)[C@@H]5CC[C@@]4(C)[C@]3(C)C[C@H](O)[C@@]2(CO)[C@@H](O)[C@@H]1O [Gymnemagenin] + COC(=O)c1ccc([C@H]2c3[nH]c4ccccc4c3C[C@H](C(=O)OC)N2C(=O)CCl)cc1 [RSL3] | 0.571 | 0.657 |
| O=C(CC(C(=O)O)c1c[nH]c2ccccc12)c1ccc(F)cc1F (configuration not stated) [Mitochonic acid 5] + COC(=O)c1ccc([C@H]2c3[nH]c4ccccc4c3C[C@H](C(=O)OC)N2C(=O)CCl)cc1 [RSL3] | 0.636 | 0.769 |
| O=C(CCCCCCCC(=O)NCCO)NCCO [Adelmidrol] + COC(=O)c1ccc([C@H]2c3[nH]c4ccccc4c3C[C@H](C(=O)OC)N2C(=O)CCl)cc1 [RSL3] | 0.659 | 0.651 |
| CCCCCCCCCc1ccc(B(O)O)cc1 [4-Nonylphenylboronic acid] + COC(=O)c1ccc([C@H]2c3[nH]c4ccccc4c3C[C@H](C(=O)OC)N2C(=O)CCl)cc1 [RSL3] | 0.546 | 0.732 |
| Cn1nc(C(=O)N(Cc2ccccc2)Cc2ccc(C(=O)O)cc2)c2c1-c1cc(Cl)ccc1OC2 [Nidufexor] + COC(=O)c1ccc([C@H]2c3[nH]c4ccccc4c3C[C@H](C(=O)OC)N2C(=O)CCl)cc1 [RSL3] | 0.488 | 0.673 |
| C[C@H](CCC(=O)O)[C@H]1CC[C@H]2[C@@H]3C[C@H](O)[C@@H]4C[C@H](O)CC[C@]4(C)[C@H]3CC[C@]12C [Hyodeoxycholic acid] + COC(=O)c1ccc([C@H]2c3[nH]c4ccccc4c3C[C@H](C(=O)OC)N2C(=O)CCl)cc1 [RSL3] | 0.829 | 0.611 |
| COc1cc(F)c(C(C)C)cc1-c1ccc(C(F)(F)F)cc1CN1C(=O)O[C@H](c2cc(C(F)(F)F)cc(C(F)(F)F)c2)[C@@H]1C [Anacetrapib] + COC(=O)c1ccc([C@H]2c3[nH]c4ccccc4c3C[C@H](C(=O)OC)N2C(=O)CCl)cc1 [RSL3] | 0.622 | 0.497 |
| O=C(Nc1ccc(C(O)(C(F)(F)F)C(F)(F)F)cc1)c1ccc(C(F)(F)F)cc1 + COC(=O)c1ccc([C@H]2c3[nH]c4ccccc4c3C[C@H](C(=O)OC)N2C(=O)CCl)cc1 [RSL3] | 0.264 | 0.255 |
| CCC(=O)O[C@]1(C(=O)SCF)[C@H](C)C[C@H]2[C@@H]3C[C@H](F)C4=CC(=O)C=C[C@]4(C)[C@@]3(F)[C@@H](O)C[C@@]21C [Fluticasone propionate] + COC(=O)c1ccc([C@H]2c3[nH]c4ccccc4c3C[C@H](C(=O)OC)N2C(=O)CCl)cc1 [RSL3] | 0.751 | 0.566 |
| CC(C)c1cc(C(C)C)c(CC(=O)NS(=O)(=O)Oc2c(C(C)C)cccc2C(C)C)c(C(C)C)c1 [Avasimibe] + COC(=O)c1ccc([C@H]2c3[nH]c4ccccc4c3C[C@H](C(=O)OC)N2C(=O)CCl)cc1 [RSL3] | 0.322 | 0.511 |

— the supplement of paper PMC9492666
